# Screens (PubChem)
# Most compounds without a hit are left out; they make up all but 7.9% or so of the library.
# HCV inh: qHTS Assay for Inhibitors of Hepatitis C Virus (HCV); Potency, µM (top dose mostly 41.8 µM), for the others: at the top dose activity change, negative = inhibition, most hits filed as inhibitors; Huh7.5.1 HCVcc-Cre infection, luciferase reporter, 44 h; AID 651820, 2012; 3.4% of 340,000 active; active means well fitted inhibition curve with a large enough effect; inconclusive means small, poorly fitted or top-dose-only effect, or another doubt; inactive means no such curve, though single readings can be large or run the other way; further: potency means the concentration at half of the fitted maximal effect
#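 Compounds are dispensed onto cells plated 4 h earlier at 1,000 per well, with HCVcc-Cre virus (about 0.5 moi) added next. Following 44 h of culture, luminescent signal is measured for 15 sec after 15 min with substrate at room temperature.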
# FMDV inh: High Throughput Screening for Foot and Mouth Disease Virus Antivirals; Potency, µM (titrated, usually from 57.9 µM), inactives show at the top dose activity change, negative = inhibition, usual class: inhibitors; FMDV antiviral cell-based qHTS; 1.2% of 410,000 active; AID 1159524, 2015; calls by dose curve; tested in HEK293T cells; further: read-out not given here; potency means the concentration at half of the fitted maximal effect; nearly all actives have a fitted effect of over 45% in size
# Marburg entry inh: qHTS for inhibitors of binding or entry into cells for Marburg Virus. Marburg virus pseudotyped entry inhibition, cell reporter. 1.8% of 300,000 active. Potency, µM (highest dose often 37.8 µM), for inactives: at the highest dose activity change, negative = inhibition, most hits filed as inhibitors; calls by dose curve; tested in HEK293 cells; further: potency means the concentration at half of the fitted maximal effect
# Lassa entry inh: qHTS for Inhibitors of binding or entry into cells for Lassa Virus | Potency, µM (titrated, usually from 37.9 µM), for the others: top-dose activity change, negative = inhibition, usual class: inhibitors | Lassa virus pseudotype entry inhibition, cell reporter | 1.2% of 300,000 active | AID 540256, 2011; calls by dose curve; tested in HEK293 cells; further: potency means the concentration at half of the fitted maximal effect; nearly all actives have a fitted effect of over 50% in size
# HCMV antiviral: qHTS Assay for inhibitors of the human cytomegalovirus (HCMV); HFF cells, HCMV-luciferase reporter, 72 h; active compounds read low; activity change, negative = inhibition, % at 57.5 µM; 4.5% of 410,000 active; in the data active means activity change below about -60%; inconclusive means no clear call, values can overlap the other calls; inactive means above about -39%
#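 After 16 h attachment at 37C, HFF cells received test compound and HCMV-luciferase (1 PFU/cell); reporter luminescence read 72 h later, data normalized against buffer-only and known inhibitor Salinomycin.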
# Numbers without * were called inactive; ? = inconclusive; nt = no result shown; ! = not active in a repeat; [ ] = another dose, or the depositor's remark. On the % scale 0 is the no-effect control and ±100 the full control effect.
SMILES,HCV inh,FMDV inh,Marburg entry inh,Lassa entry inh,HCMV antiviral
CCN1c2ccccc2NC2N=C(OC)C(c3ccccc3)C21 (stereo unspecified),2%,-12%,23µM*,-34%[14.3 µM],nt
CCN(CC)c1ccc(NC(=O)CSc2nnc(C)c(=O)[nH]2)cc1,nt,-12%,?,-19%[46.1 µM],0
Cc1cccn2c(=O)c3cc(C(=O)NCc4ccc(F)cc4)c(=N)n(CCCN4CCOCC4)c3nc12,?,4.5µM*,nt,nt,-35
Cn1nc(C(C)(C)C)cc1C(=O)N1CCCCC1c1cc(C(=O)NCc2ccc(F)cc2)no1 (stereo unspecified),nt,?,nt,nt,-75*
CCOC(=O)c1ccc2c(c1)N(Cc1ccccc1)C(=O)c1ccccc1S2,nt,3%,nt,-21%[46.1 µM],-18
COc1ccc(C(=O)OCC(=O)Nc2ccc(Cl)c(C(F)(F)F)c2)c(OC)c1OC,?,-26%,-16%,-17%,-62*
COc1cccc(CNC(=O)Nc2cc(C(=O)NCc3cccc(F)c3)ccc2N2CCCC2)c1,nt,-8%,nt,?,-1
COc1ccc(-c2cnnc(N/N=C/c3ccc(O)c(OC)c3)n2)cc1,?,-19%,?,5.8µM*,?
CCOc1ccc(S(=O)(=O)N(CC(=O)Nc2ccc3c(c2)OCO3)c2ccccc2)cc1,nt,-1%,3%[46.1 µM],9%[46.1 µM],?
CC(C)CCOc1ccccc1Cn1c(=O)sc2ccccc21,nt,-13%,-2%[46.1 µM],20%[46.1 µM],7
COc1cc(/C=C(/C(=O)c2cccs2)c2nc3ccccc3[nH]2)ccc1O,?,25µM*,4.1µM*,?,-99*
O=C(c1cc(-c2ccccc2)nc2ccccc12)N1N=C(C(F)F)CC1(O)C(F)F (stereo unspecified),-3%,3%,-1%,?,15
COc1ccc2c(c1)c(CC(=O)Nc1ccccc1OC)c(C)n2C(=O)c1ccc(Cl)cc1,?,-18%,?,-15%,-13
Cc1cccc(-n2c(SCC(=O)Nc3ccc(C)c(C)c3)nc3n[nH]c(C)c3c2=N)c1,nt,-19%,nt,-6%[46.1 µM],-28
CCCn1c(=O)c2ccccc2n2c(SCC(N)=O)nnc12,9%,-13%,-1%[46.1 µM],28%[46.1 µM],21
CCc1ccc(Nc2n[n+](-c3ccccc3)c(-c3ccc(SC)cc3)s2)cc1,-26%,-4%,nt,nt,-65*
O=C(CCn1c2c(c3ccccc31)CCCC2)NNC(=O)c1ccc([N+](=O)[O-])cc1,?,-21%,-4%,-12%,-10
Cc1cc(C)c(C)c(S(=O)(=O)N2CCN(c3ncnc4ccccc34)CC2)c1C,2.5µM*,16µM*,nt,nt,?
COc1cc(=O)n2c(c1C(=O)N(C)Cc1nonc1C)CCN(Cc1ccccc1F)CC2,nt,-7%,nt,nt,nt
Cc1ccc(CNC(=O)Cn2ccn(-c3ccc(F)cc3)c(=O)c2=O)cc1,nt,0%,nt,0%[46.1 µM],-3
CCCCN(CC)S(=O)(=O)c1ccc(C(=O)N=c2sc3cc(NC(C)=O)ccc3n2C)cc1,?,-17%,14%,-29%,-72*
CCN1C(=NCc2ccco2)N[C@@H](CCc2ccccc2)[C@H](C(=O)OC)[C@H]1C,nt,nt,33%[14.2 µM],?,nt
COc1ccc(C(=O)C[n+]2ccc3c(c2)nc(-c2ccc(OC)cc2OC)n3C)cc1,15%,-22%,11%,10%,-99*
Cc1ccccc1C(=O)N1CCc2c(cnc(C)c2CNC(=O)CN2CCCCC2)C1,nt,-20%,nt,nt,nt
COc1ccc(N2CCN(C(=O)c3cccc(S(=O)(=O)N4CCc5ccccc54)c3)CC2)cc1,?,-6%,?,?,-8
SMILES,HCV inh,FMDV inh,Marburg entry inh,Lassa entry inh,HCMV antiviral
COc1ccc(NS(=O)(=O)c2cc(NC(=O)c3cccc(OCc4c(C)noc4C)c3)ccc2OC)cc1,?,55%,?,?,-65*
CCOCCCNc1ncnc2c1[nH]c1ccccc12,?,?,?,?,-62*
CCCCCSc1nnc2c(n1)OC(CC)Nc1ccc(Br)cc1-2 (stereo unspecified),nt,-27%,18%[46.1 µM],29%[46.1 µM],-19
COc1ccc(NC(=O)COc2ccc(S(=O)(=O)NC3CCCCC3)cc2)cc1OC,nt,6%,?,-15%[46.1 µM],3
COc1cccc2c1C(=O)c1c(O)c3c(c(O)c1C2=O)C[C@@](O)(C(=O)CO)C[C@@H]3O[C@H]1C[C@H](N)[C@H](OC2CCCCO2)[C@H](C)O1 (stereo partly specified),nt,nt,1.3µM*,1.1µM*,nt
CCN(CC(O)CON=C1c2ccccc2-c2ccccc21)S(=O)(=O)c1ccc(C)cc1 (stereo unspecified),?,?,?,?,-39
COc1ccccc1/C=C/c1nc(C#N)c(NCCc2ccccc2)o1,nt,-6%,3%[46.1 µM],9%[46.1 µM],-7
CC(C)Cc1nc2cc(NS(=O)(=O)N(C)C)cc(C(=O)N3CCOc4ccccc4C3)c2n1C,nt,-6%,nt,nt,nt
CCOC(=O)c1cccc(NC(=O)Nc2ccc(OCC)cc2)c1,?,11%,?,?,36
O=C1NCCN1c1ccccc1,10%,-4%,18%,?,-79*
CCc1ccccc1NS(=O)(=O)c1ccc(NC(=O)N2CCCC2)cc1,nt,0%,nt,-16%[46.1 µM],21
CCC(=O)NC(c1ccc(C)cc1)c1cc([N+](=O)[O-])c2cccnc2c1O (stereo unspecified),?,?,?,?,-97*
CNCCNS(=O)(=O)c1cccc2cnccc12,nt,-11%,?,9%,nt
COc1ccc(CN2CCN(C(C)C(=O)N(C)Cc3cccc(F)c3)CC2)cc1OC (stereo unspecified),?,-29%,nt,nt,-102*
CCCCCCN1C[C@H](n2cc(COC(=O)c3ccccc3)nn2)[C@@H](O)C[C@@H]1c1ccccc1,nt,0%,nt,nt,-15
O=C(Nc1ccccc1-c1nc2ccccc2s1)c1cccnc1Cl,35µM*,-17%,-26%,-11%,-15
CC(C)Oc1ccc(C(=O)/C(=C\c2cccs2)c2nc3ccccc3o2)cc1,?,-26%,?,?,-73*
COC(=O)c1cccc(Nc2c(-c3cc(Br)ccc3O)nc3nc[nH]n23)c1,nt,-4%,nt,-2%[46.1 µM],6
CCOc1ccc(-c2csc(/C(C#N)=C\c3ccc(O)c([N+](=O)[O-])c3)n2)cc1,?,22µM*,?,?,-30
N=C1C=CC(=C(c2ccc(N)cc2)c2ccc(N)cc2)C=C1,6.3µM*,-47%,4µM*,5µM*,-100*
CCOC(=O)C1=C(C)N=c2s/c(=C\c3ccc(OCC(=O)O)cc3)c(=O)n2C1c1ccc(OC(C)C)cc1 (stereo unspecified),9%,40µM*,?,2%,-35
Cc1ccc(O)c(C(=O)c2cnn(-c3ccccc3)c2)c1,?,4%,?,0%,52
CCc1c(C)nc2ncnn2c1N1CCN(S(=O)(=O)c2ccc(OC)cc2)CC1,1.8µM*,-30%,?,?,-72*
CCOC(=O)c1c(C)[nH]c(C(=O)OCC(=O)Nc2cc(Cl)ccc2OC)c1C,13%,-13%,?,-21%,50
COc1ccccc1-c1cc(Nc2ccn[nH]2)ncn1,nt,-19%,nt,nt,nt
CCOc1ccccc1CNCCCSc1nnnn1C,nt,3%,-29%[46.1 µM],1%[46.1 µM],-9
CCOC(=O)c1cc(CC)sc1NC(=O)c1cc(OCC)c(OCC)c(OCC)c1,2.8µM*,21%,-14%,-29%,-1
